“And” between values parts separate entries of the source, which are not always exact repeats. Equal entries are not always repeated. A number with no mark means an inactive call. Inconclusive results are not listed. The source made the active and inactive calls. Unless noted, calls follow the shape of the dose curve; as a rule, active = well fitted curve in the direction sought with a large enough effect; inconclusive = small, poorly fitted or top-dose-only effect, or another doubt; inactive = no such curve, though single readings can be large; an effect the other way counts as inactive or inconclusive.
Key:
PA-1 = assay: Primary qHTS to identify gynecologic anti-cancer compounds using libraries of approved drugs and bioactive compounds (AID 1345084); settings: Gynecologic cancer cell panel viability, ATPlite luminescence, 48 h; series mostly up to 57.5 µM; also: nearly all actives have a fitted effect of over 55% in size; also: potency is read from the fitted curve at half-maximal effect
Method in brief: (§1)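 ATP-based viability (ATPlite), 1,000 cells/well, 16 h pre-incubation, 48 h compound at 37 C, 5% CO2, 15 min RT before read.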

SKOV3 = assay: as above; settings: Gynecologic cancer cell panel viability, ATPlite luminescence, 48 h; series mostly up to 57.5 µM
Method in brief: as §1

Tov-21-G = assay: as above; settings: Gynecologic cancer cell panel viability, ATPlite luminescence, 48 h; series mostly up to 57.5 µM
Method in brief: as §1

Tov112D = assay: as above; settings: Gynecologic cancer cell panel viability, ATPlite luminescence, 48 h; series mostly up to 57.5 µM
Method in brief: as §1

astro = assay: Drug repurposing screens with cells derived from glioblastoma tumor samples (AID 1345199); settings: viability, ATP luminescence, 48 h; series mostly up to 45.9 µM; also: nearly all actives have a fitted effect of over 40% in size; also: potency is read from the fitted curve at half-maximal effect; as to activity, negative = cell killing: % is scaled to controls: 0 for no effect and ±100 for the full control effect
Method in brief: (§2)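 Primary testing used CD133+ neurospheres from four GBM patients, seven concentrations, 48 h exposure and ATP-based viability; confirmation added three slower-growing patient lines.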

[1] = as above; settings: GBM patient neurospheres viability, ATP luminescence, 48 h
Method in brief: as §2

[2] = target: Nuclear receptor subfamily 1 group I member 2 (Rattus norvegicus) (UniProt Q9R1A7); assay: qHTS assay for small molecule activators of the rat pregnane X receptor (rPXR) signaling pathway (AID 651751; call rule not given here; also: 0% is about no effect); settings: rPXR reporter cells, luciferase (One-Glo), 24 h
[3] = qHTS assay for small molecule activators of the human pregnane X receptor (PXR) signaling pathway (AID 720659; call rule not given here; also: 0% is about no effect)
[4] = at 46.1 µM (top of the series), tumour line C
[5] = at 20 µM (top of the series), tumour line C
[6] = at 45.9 µM (top of the series), tumour line B
[7] = at 45.9 µM (top of the series), tumour line D
[8] = at 21.2 µM (top of the series), tumour line B
[9] = at 21.2 µM (top of the series), tumour line D
[10] = at 46 µM (top of the series), tumour line A

Nuclear receptor subfamily 1 group I member 2 (Rattus norvegicus), sequence (Q9R1A7 whole entry, looked up): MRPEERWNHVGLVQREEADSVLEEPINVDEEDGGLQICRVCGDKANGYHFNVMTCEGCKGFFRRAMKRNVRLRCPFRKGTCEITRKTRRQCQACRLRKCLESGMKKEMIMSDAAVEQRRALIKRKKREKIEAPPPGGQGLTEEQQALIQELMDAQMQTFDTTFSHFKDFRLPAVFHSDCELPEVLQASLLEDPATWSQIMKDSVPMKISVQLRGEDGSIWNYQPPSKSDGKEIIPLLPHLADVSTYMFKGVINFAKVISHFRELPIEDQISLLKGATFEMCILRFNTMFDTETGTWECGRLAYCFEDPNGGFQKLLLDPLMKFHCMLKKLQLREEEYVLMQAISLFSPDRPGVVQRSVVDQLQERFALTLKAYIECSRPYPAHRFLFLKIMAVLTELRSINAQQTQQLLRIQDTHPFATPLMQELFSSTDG

SMILES: CCCCCCCCCCCCCCCC[N+](C)(C)CC
- Potency (PA-1): 10 µM (active)
- Potency (SKOV3): 2.51 µM (active)
- Potency (Tov-21-G): 10 µM (active)
- Potency (Tov112D): 28.2 µM (active)
- Potency (astro): 5.62 µM (active)

SMILES: Oc1ccc(O)cc1
- Potency (PA-1): inactive
- Potency (SKOV3): inactive
- Potency (Tov-21-G): inactive
- Potency (Tov112D): inactive
- activity, negative = cell killing [1, 4]: -0.769%
- max response [2]: -4.09%
- outcome [3]: inactive

SMILES: CC(C)(C)CC(C)(C)c1ccc(OCCOCC[N+](C)(C)Cc2ccccc2)cc1
- Potency (PA-1): 14.1 µM (active)
- Potency (SKOV3): 12.6 µM (active)
- Potency (Tov112D): inactive
- Potency (astro): 20 µM (active)

SMILES: CN1CCCC(CC2c3ccccc3Sc3ccccc32)C1 (stereo unspecified)
- Potency (PA-1): inactive
- Potency (Tov-21-G): inactive
- Potency (Tov112D): inactive
- activity, negative = cell killing [1, 5]: 5.58%
- Potency ([1]; tumour line A): 2.24 µM (active)
- Potency ([1]; tumour line B): 12.6 µM (active)

SMILES: CCCN1CCCC[C@H]1C(=O)Nc1c(C)cccc1C
- Potency (PA-1): inactive
- Potency (Tov-21-G): inactive
- Potency (Tov112D): inactive
- activity, negative = cell killing [1, 6]: -11.5%
- activity, negative = cell killing [1, 7]: -25.5%
- activity, negative = cell killing [1, 4]: -6.18%
- Potency ([1]; tumour line A): 35.5 µM (active)
- Potency (astro): inactive

SMILES: O=C1c2ccccc2C(=O)C1c1ccccc1
- Potency (PA-1): inactive
- Potency (Tov-21-G): inactive
- Potency (Tov112D): inactive
- activity, negative = cell killing [1, 5]: 22.2%
- activity, negative = cell killing [1, 8]: -2.67%
- activity, negative = cell killing [1, 9]: -10.9%
- Potency (astro): inactive

SMILES: CCN1CCC[C@H]1CNC(=O)c1c(OC)ccc(Br)c1OC
- Potency (PA-1): inactive
- Potency (Tov-21-G): inactive
- Potency (Tov112D): inactive
- activity, negative = cell killing [1, 6]: -5.99%
- activity, negative = cell killing [1, 7]: -23.8%
- activity, negative = cell killing [1, 4]: -7.43%

SMILES: CC(=O)Oc1ccc(C(c2ccc(OC(C)=O)cc2)c2ccccn2)cc1
- Potency (PA-1): inactive
- Potency (SKOV3): inactive
- activity, negative = cell killing [1, 6]: -5.88%
- activity, negative = cell killing [1, 7]: -3.54%
- activity, negative = cell killing [1, 10]: -29.3%
- max response [2]: -3.28%

SMILES: Cc1ccc(O)c2ncccc12
- Potency (PA-1): inactive
- Potency (SKOV3): inactive
- Potency (Tov-21-G): inactive
- Potency (Tov112D): inactive
- Potency (astro): inactive

SMILES: CCCCCCCCCCCCCCCC[N+](C)(C)CCN(Cc1ccc(OC)cc1)c1ncccn1
- Potency (PA-1): 15.8 µM (active)
- Potency (SKOV3): 20 µM (active)
- Potency (Tov112D): 20 µM (active)
- activity, negative = cell killing [1, 5]: -23.1%
- Potency ([1]; tumour line A): 8.91 µM (active)
- Potency ([1]; tumour line B): 14.1 µM (active)

SMILES: NCCc1ccn[nH]1
- Potency (PA-1): inactive
- Potency (Tov-21-G): inactive
- Potency (Tov112D): inactive
- activity, negative = cell killing [1, 5]: -4.24%
- activity, negative = cell killing [1, 8]: -2.24%
- activity, negative = cell killing [1, 9]: 2.99%
- activity, negative = cell killing ([1]; at 21.3 µM (top of the series), tumour line A): -21.3%
- Potency (astro): inactive

SMILES: C/C=C(/C(=C/C)c1ccc(O)cc1)c1ccc(O)cc1
- Potency (PA-1): inactive
- Potency (Tov-21-G): inactive
- Potency (Tov112D): inactive
- activity, negative = cell killing [1, 5]: -5.62%
- activity, negative = cell killing [1, 8]: -8.12%
- activity, negative = cell killing [1, 9]: -22.4%

SMILES: CCCCCCCCCCOCC(O)CN (stereo unspecified)
- Potency (PA-1): inactive
- Potency (Tov-21-G): inactive
- Potency (Tov112D): inactive

SMILES: Nc1ccc(C(=O)Nc2ccccc2N)cc1
- Potency (PA-1): 11.2 µM (active)
- Potency (SKOV3): inactive
- Potency (Tov112D): inactive

SMILES: CC(=O)OCC(=O)NCCCOc1cccc(CN2CCCCC2)c1
- Potency (PA-1): inactive
- Potency (Tov-21-G): inactive
- Potency (Tov112D): inactive
- activity, negative = cell killing [1, 6]: 0.906% and -1.58%
- activity, negative = cell killing [1, 7]: -12.4% and -6.14%
- activity, negative = cell killing [1, 10]: -17.5%
- activity, negative = cell killing [1, 4]: -13.4% and 4.52%
- Potency (astro): inactive

SMILES: CC(Cc1cccc(C(F)(F)F)c1)NCCOC(=O)c1ccccc1 (stereo unspecified)
- Potency (PA-1): inactive
- Potency (SKOV3): inactive
- Potency (Tov-21-G): inactive
- Potency (Tov112D): inactive
- Potency (astro): inactive

SMILES: CN1[C@@H]2CC[C@H]1CC(OC(=O)c1c[nH]c3ccccc13)C2 (stereo partly specified)
- Potency (PA-1): inactive
- Potency (Tov-21-G): inactive
- Potency (Tov112D): inactive
- activity, negative = cell killing [1, 6]: 0.619%
- activity, negative = cell killing [1, 7]: -12.6%
- activity, negative = cell killing [1, 4]: 13.1%
- Potency ([1]; tumour line A): 11.2 µM (active)

SMILES: COC1=CC(=O)C[C@@H](C)[C@]12Oc1c(Cl)c(OC)cc(OC)c1C2=O
- Potency (SKOV3): inactive
- activity, negative = cell killing [1, 6]: -17.6%
- activity, negative = cell killing [1, 7]: -7.65%
- activity, negative = cell killing [1, 4]: -2.75%

SMILES: CN(C)CC/C=C1\c2ccccc2Sc2ccc(Cl)cc21
- Potency (PA-1): inactive
- Potency (Tov-21-G): inactive
- activity, negative = cell killing [1, 4]: -26.8%
- Potency ([1]; tumour line A): 6.31 µM (active)
- Potency ([1]; tumour line D): 11.2 µM (active)
- Potency (astro): 22.4 µM (active)

SMILES: CCOc1ccc(Cc2nccc3cc(OCC)c(OCC)cc23)cc1OCC
- Potency (SKOV3): 2.24 µM (active)
- Potency (Tov-21-G): inactive
- activity, negative = cell killing [1, 5]: 6.5%

SMILES: COCc1c(C(C)C)nc(C(C)C)c(/C=C/[C@@H](O)C[C@@H](O)CC(=O)O)c1-c1ccc(F)cc1
- Potency (PA-1): 2.82 µM (active)
- Potency (Tov-21-G): 7.08 µM (active)
- Potency (Tov112D): 3.16 µM (active)
- Potency (astro): 0.1 µM (active)

SMILES: CC(=O)Oc1ccc2c(c1)CC[C@@H]1[C@@H]2CC[C@]2(C)[C@@H](O)CC[C@@H]12
- Potency (SKOV3): inactive
- Potency (Tov-21-G): inactive
- activity, negative = cell killing [1, 4]: -5.95%
- Potency ([1]; tumour line A): 12.6 µM (active)
